Source: PubChem
Only a selection was taken, and hits are over-represented in it overall.
CBX7 inh = blocks human CBX7 binding to H3K27me3 peptide; AlphaScreen His6-CBX7 / biotin-H3K27me3 peptide binding; active compounds read low; hit rate 1.1% among 66,000; normalised signal (fraction of DMSO) (no concentration beside the values); AID 1224903; in the data active = normalised signal below about 0.5
Target sequence (O95931 whole entry, looked up): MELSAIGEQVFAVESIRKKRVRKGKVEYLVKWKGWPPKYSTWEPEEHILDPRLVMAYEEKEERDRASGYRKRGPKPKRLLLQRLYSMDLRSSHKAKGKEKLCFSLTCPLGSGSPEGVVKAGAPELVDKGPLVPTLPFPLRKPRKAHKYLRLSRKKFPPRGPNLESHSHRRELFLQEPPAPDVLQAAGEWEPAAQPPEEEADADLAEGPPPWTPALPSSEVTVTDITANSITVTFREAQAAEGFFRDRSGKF
An asterisk follows results filed as active.

SMILES	CBX7 inh
CCc1ccc(NC(=O)CSc2nccn2-c2cccc(Cl)c2)cc1	0.43*
Cc1ccc(-c2nc3ncccn3c2NC2CCCC2)cc1	1
CCCN(CCC)S(=O)(=O)c1ccc(C(=O)Nc2nnc(-c3cccs3)o2)cc1	0.93
Cc1ccc(N2C(=O)CC(NCCc3ccc(Cl)cc3)C2=O)cc1 (configuration not stated)	1.1
Cc1ccc(NC(=O)c2cc(S(=O)(=O)N3CCCCCC3)ccc2F)cc1C	0.78
Cc1cc(NC(=O)c2cc(-c3ccc(Cl)s3)nc3ccccc23)no1	1
CCN(CC)S(=O)(=O)c1ccc2c(c1)N(CC(=O)NCCN1CCCCC1C)C(=O)CS2 (configuration not stated)	1.1
CCc1cccc(C)c1NS(=O)(=O)c1ccc2c(c1)n(C)c(=O)c(=O)n2C	1.1
CCOC(=O)N1CCN(C(=O)C2CCCN(c3nc4ccc(OCC)cc4s3)C2)CC1 (configuration not stated)	0.95
COc1ccc(C(O)(c2ccc(OC)cc2)c2ccccc2N2CCCCC2)cc1	0.99
O=C(NCCCN1CCOCC1)C1CCCN(c2nc3ccccc3o2)C1 (configuration not stated)	1.2
O=C(Nc1nc(-c2ccc(Oc3ccccc3)cc2)cs1)C1CCCCC1	1.4
CCOc1ccccc1NC(=O)CSc1nccn1-c1cccc(OC)c1	0.48*
CC(C)Cc1cc(C(=O)Nc2c(Cl)cccc2Cl)no1	1.1
Cc1cccc(C)c1Nc1c(-c2ccccn2)nc2ccccn12	0.23*
COCCCNC(=O)Cn1nc(-c2ccccc2)ccc1=O	1
CCCCc1nc2ccccc2c(NC(=O)CN2CCN(C(=O)c3ccco3)CC2)c1CCC	0.96
COc1ccc(-c2noc(-c3ccc(Cl)c(Cl)c3)n2)cc1OC	1
O=C(CSc1nnc(-c2cccnc2)o1)Nc1ccc(Cl)c(Cl)c1	0.47*
C=CCc1cc(C)ccc1OCC(O)CN1CCN(c2ccccc2)CC1 (configuration not stated)	0.38*
Cc1sc2ncnc(Nc3cccc(Cl)c3)c2c1S(=O)(=O)N1CCC(C)CC1	0.91
CCCn1c(=N)n(CC(O)COc2ccccc2C)c2ccccc21 (configuration not stated)	0.95
Cc1cccc(C)c1Nc1c(-c2ccccn2)nc2c(C)cccn12	0.87
COc1nnc(-c2ccc(N3CCCCC3)c(NC(=O)COc3ccc(C)cc3)c2)c2ccccc12	0.93
N#Cc1nc(COc2ccc(F)cc2)oc1N1CCC(C(N)=O)CC1	0.99
SMILES	CBX7 inh
O=C(NCc1ccc2c(c1)OCO2)c1cnn2c(C(F)(F)F)cc(-c3cccs3)nc12	1
CCCN1Cc2cccc(C(=O)Nc3ccc(OCC)cc3)c2C1=O	1
O=C(c1ccc2c(c1)N(Cc1c(F)cccc1Cl)C(=O)CS2)N1CCCC1	1
N#Cc1nc(COc2ccc(F)cc2)oc1N1CCCCC1	0.42*
COCCNC(=O)c1cc(-c2ccc(Cl)cc2)on1	1
Cc1ccn2c(Nc3ccccc3)c(-c3cccnc3)nc2c1	0.94
Cc1ccc(CSc2nnc(Cc3cc(=O)[nH]c(=O)[nH]3)n2-c2ccc(F)cc2)cc1	0.95
O=C1Nc2ccccc2Oc2cc([N+](=O)[O-])cc(Oc3cccc(Cl)c3Cl)c21	0.48*
COc1ccc(Cl)cc1NC(=O)CSc1ccc2nnc(-c3ccccc3)n2n1	0.86
OC(C#CCN1CCCCC1)(c1ccccc1)C1CCCCC1 (configuration not stated)	1.1
N#Cc1nc(COc2ccc(F)cc2)oc1N1CCCCCC1	0.5*
c1ccc(CN2CCN(c3nnc(Cc4cccnc4)c4ccccc34)CC2)cc1	0.98
Cc1ccc2nsnc2c1NC(=O)c1ncn[nH]1	0.45*
O=C(Nc1ccccn1)c1nc[nH]c1C(=O)O	0.3*
Cc1nc2cc(-c3ccccc3)nn2c(C)c1CCC(=O)Nc1cccnc1	1
Cc1ccn2c(Nc3ccccc3C)c(-c3ccc(Cl)cc3)nc2c1	0.85
CCOc1ccc2nc(N3CCC(C(=O)NCc4ccc(C)cc4)CC3)sc2c1	1
O=C(Nc1ccc2oc(-c3ccccc3Cl)nc2c1)c1ccc(F)cc1	1
CCOC(=O)c1cnc2ccc(OC)cc2c1Nc1ccc(Cl)cc1C	0.76
Cc1ccc(C)c(CN2C(=O)CSc3ccc(C(=O)NCCCN4CCOCC4)cc32)c1	1
CC1CCC(NC(=O)CSCc2cnn(-c3ccccc3)c2-n2cccc2)CC1 (configuration not stated)	1
O=C(NCc1ccc(F)cc1)[C@H](Cc1ccccc1)N1Cc2ccccc2C1=O	0.94
Cc1ccc2nc(SCC(=O)Nc3ccccc3C(F)(F)F)[nH]c2c1	0.83
Cc1cc(N2CCN(C)CC2)nc2ccc(NC(=O)CCC(=O)NCCCN3CCN(C)CC3)cc12	1
C=CCN(CC=C)S(=O)(=O)c1ccc(C(=O)Nc2sc3c(c2C(=O)OC)CCN(C)C3)cc1	1.1
SMILES	CBX7 inh
Cc1nnc(NC(=O)c2ccc(S(=O)(=O)N3CCC(C)CC3)cc2)o1	0.028*
Cc1ccc(-n2ncc3c(NCc4ccccn4)ncnc32)c(C)c1	0.12*
Cc1cccc(C)c1Nc1c(-c2ccsc2)nc2ccccn12	0.91
Fc1ccc(-c2nnc3ccc4ccccc4n23)cc1	0.87
COc1ccc(Nc2c(-c3ccc(C)cc3)nc3sccn23)cc1OC	0.77
Cc1ncc(CO)c2cc(-c3nnc(Nc4cc(C(F)(F)F)ccc4Cl)s3)c(=O)oc12	1
O=C(c1ccc2c(c1)N(Cc1ccccc1)CCS2)N1CCCCCC1	0.46*
CC(=O)Nc1nc(-c2ccc(Oc3ccccc3)cc2)cs1	0.92
Cc1ccc(-c2nnc(Nc3cccc(O)c3)c3ccccc23)cc1S(=O)(=O)NC(C)(C)C	0.4*
COC(=O)c1cn(-c2ccccc2)nc1-c1ccc(OC)cc1	1
CCN(Cc1ccccc1)S(=O)(=O)c1ccc2oc(C(=O)O)c(C)c2c1	1.2
COc1ccc(-c2c3c(=O)n(C)c(=O)n(C)c3cn2-c2ccc(C)cc2)cc1	0.7
Cc1ccc2c(c1)NC(=O)C(CC(=O)NCCCN1CCOCC1)O2 (configuration not stated)	1
Cc1nc(SCC(=O)Nc2ccc(S(N)(=O)=O)cc2)n[nH]1	0.94
Cc1ccc(NC(=O)c2cccc3c2C(=O)N(Cc2ccccn2)C3)cc1F	0.94
CCc1cc2c(=O)c(-c3nc4ccccc4n3C)c(C)oc2c(CN2CCCCC2)c1O	0.99
CCOc1ccc(-n2cnnn2)cc1S(=O)(=O)NC(c1ccccc1)c1ccccc1	0.96
CCOc1ccc(C(O)(CCN2CCCCC2)c2ccc(C)cc2)cc1 (configuration not stated)	0.88
CCCCc1ccc(-c2nc(Nc3ccc(Cl)cc3)c3ccccc3n2)cc1	1.4
Cc1ccc(Sc2cc(C(=O)NCCCN3CCOCC3)c3ccccc3n2)cc1	0.95
O=C(Nc1ccc2[nH]c(=O)[nH]c2c1)c1ncn[nH]1	0.39*
CCOC(=O)c1cnc2c(C)cc(C)cc2c1Nc1ccc(Cl)cc1	1.2
Cc1ccc(NC(=O)CCn2nc(-c3ccc(Cl)cc3)c3ccccc3c2=O)cc1	0.99
CCc1ccc2c(c1)c(=O)c(S(=O)(=O)c1ccc(C)cc1)cn2CC(=O)Nc1ccc(Cl)cc1	0.81
Cc1cccn2c(Nc3ccc(C(C)C)cc3)c(-c3ccccn3)nc12	0.26*
Cc1ccc(C)c(Cn2c(C(C)NC(=O)C(C)(C)C)nc3ccccc32)c1 (configuration not stated)	1
Cc1ccc(-c2nc(C(=O)NCc3cccnc3)c(C)o2)cc1	0.98
